Rows were chosen to be rich in hits. Some 19% of all compounds tested hit in one or more screens of this group.
DT40 TDP1 no CPT: qHTS for Inhibitors of human tyrosyl-DNA phosphodiesterase 1 (TDP1): qHTS in cells in absence of CPT | hit rate 15% among 420,000 | DT40 Tdp1-/- hTDP1 cells, no CPT, ATP luminescence, 48 h | Potency, µM (highest dose often 46.2 µM), hits mostly inhibitors; also: nearly all actives have a fitted effect of over 55% in size
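Cells were dispensed at 400 per well, compounds added by pin tool, plates incubated ≥48 hr at 37 °C, then CellTiter-Glo added for 30 min at room temperature before luminescence reading. Line: DT40 Tdp1-/- complemented with hTDP1; camptothecin omitted.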
IL-1B inflam inh: qHTS for Inhibitors of Inflammasome Signaling: IL-1-beta AlphaLISA Primary Screen. THP-1 LPS/ATP IL-1B secretion, AlphaLISA, 16 h; hits give low values. activity change, % at 57.5 µM. hit rate 4.7% among 360,000; in the data active = activity change below about -50%; inconclusive = mostly about -30% to -49%
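THP-1 cells pretreated 1 hr with compounds (up to 57.5 uM final), then stimulated with LPS (250 ng/mL final) plus ATP (1.25 mM final); secreted IL-1B measured by AlphaLISA after 16 hr, decreased signal indicating inhibition.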
DT40 TDP1 CPT: qHTS for Inhibitors of human tyrosyl-DNA phosphodiesterase 1 (TDP1): qHTS in cells in presence of CPT | chicken DT40 Tdp1-/-;hTDP1 cells + 20 nM CPT, ATP luminescence, 48 h | Potency, µM (titrated, usually from 46.2 µM), most hits filed as inhibitors | hit rate 12% among 420,000 | AID 686979, 2013; also: nearly all actives have a fitted effect of over 55% in size
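Cell growth measured by CellTiter-Glo luminescence after a minimum 48 h, 37 C compound exposure with 20 nM CPT in Tdp1-knockout DT40 cells stably expressing hTDP1, seeded 400/well; qHTS titration format.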
MCF10A rerep: A quantitative high throughput screen for small molecules that induce DNA re-replication in MCF 10a normal breast cells; MCF 10A DNA re-replication, Hoechst nuclear intensity, 48 h; Potency, µM (series often up to 46.1 µM), usual class: activators; hit rate 2.9% among 350,000; AID 624296, 2012; also: nearly all actives have a fitted effect of over 50% in size
Chronic BCR inh: qHTS Assay to Find Inhibitors of Chronic Active B-Cell Receptor Signaling | AID 493014, 2011 | ABC-DLBCL IkBa-CBG/CBR reporter, luminescence ratio, 4 h | hit rate 0.05% among 340,000 | Potency, µM (doses to about 46.1 µM), most hits filed as inhibitors; active = well fitted inhibition curve with a large enough effect in the signal ratio, with a control signal flat, not every such curve was filed as active; inconclusive = small, poorly fitted or top-dose-only effect, or effect the other way, or a change in a side signal; the % refers to the signal ratio
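Doxycycline induced both beetle luciferases in TMD8 lymphoma cells; IKK-driven degradation limits the IkappaBalpha-fused green signal, while red luminescence normalises for cell number and nonspecific effects. Compounds tested up to 46 uM, 4 hrs.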
SW480 rereplic: A quantitative high throughput screen for small molecules that induce DNA re-replication in SW480 colon adenocarcinoma cells; SW480 DNA re-replication, Hoechst DNA content imaging, 48 h; Potency, µM (doses to about 46.1 µM), most hits filed as activators; hit rate 1.8% among 340,000; also: nearly all actives have a fitted effect of over 55% in size
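Image-based read-out: total Hoechst fluorescence of nuclei (405 nm excitation, 500-530 nm emission), with hits raising the fraction of high-intensity nuclei. SW480 colon cells incubated 48 hr with compounds at 37 C.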
Hits are given with their value; - = inactive; ? = inconclusive; . = no result shown; [ ] = remark or other dose. Unless noted, calls follow the shape of the dose curve; as a rule, active = well fitted curve in the direction sought with a large enough effect; inconclusive = small, poorly fitted or top-dose-only effect, or another doubt; inactive = no such curve, though single readings can be large; an effect the other way counts as inactive or inconclusive.

SMILES | DT40 TDP1 no CPT | IL-1B inflam inh | DT40 TDP1 CPT | MCF10A rerep | Chronic BCR inh | SW480 rereplic
Cc1ccc([N+](=O)[O-])cc1 | - | - | - | - | - | -
COC(=O)C1=C(c2cccc(C#N)c2)C[C@@H]2CC[C@H]1N2C(=O)NC1CCCCC1 | ? | - | ? | - | - | -
Cc1cc(C=O)c(C)n1C(C)C | - | - | - | ? | - | ?
CC(NC(=O)c1cc(F)ccc1F)c1nnc2n1CCN(Cc1ccc(-c3ccccc3)cc1)CC2 (configuration not stated) | ? | . | -[9.04 µM] | . | . | .
CC(C)c1ccc(/C=C/C(=O)CCC(=O)O)cc1 | - | - | - | ? | ? | -
COC(=O)CCCC(NC(=S)N1CC2C[C@@H](C1)Cn1c2cccc1=O)C(=O)OC (some centres not stated) | - | - | - | - | - | -
c1ccc(CNC2CCCCCCC2)cc1 (tested in a mixture with another compound) | ? | -74 | - | - | . | -
ClC1=C(Cl)[C@]2(Cl)[C@@H]3[C@@H]4C[C@@H]([C@H]5O[C@@H]45)[C@@H]3[C@@]1(Cl)C2(Cl)Cl | - | . | - | . | . | .
Cc1c(O)c(=O)ccn1C | - | - | - | ? | - | -
O=C1NC(=O)C(=Cc2ccc(-c3ccc(F)cc3O)o2)C(=O)N1 | ? | -77 | ? | ? | ? | ?
Cc1ccc(S(=O)(=O)N2Cc3ccccc3-n3nncc3C2)cc1 | ? | - | ? | - | . | -
CCOC(=O)c1c(NS(=O)(=O)c2ccccc2)n(CCCOC)c2nc3ccccc3nc12 | ? | -96 | ? | - | - | ?
CC[C@]1(O)CC(O[C@@H]2CC(N(C)C)C(O)C(C)O2)c2c(cc3c(c2O)C(=O)c2c(O)ccc(O)c2C3=O)C1C(=O)OC (some centres not stated) | 1.3µM | . | 1.5µM | . | . | .
Cc1ncc(CN2CCCC(C(=O)c3sccc3C)C2)s1 (configuration not stated) | - | - | ? | - | ? | -
COCCNC(=O)N1[C@H]2CC[C@@H]1C(C(=O)OC)=C(c1ccc(-c3ccccc3)c(F)c1)C2 | 1.8µM | - | 1.8µM | - | - | -
Cc1ccc(C2C(=O)NC(=O)NC2=O)cc1 | - | - | - | - | . | 18µM
O=[N+]([O-])c1nccn1CC(O)CN1CC1 (configuration not stated) | 10µM | - | 12µM | . | . | .
COc1ccc(C(c2nnnn2C2CCCC2)N2CCC3(CC2)C(=O)NCN3c2ccccc2)cc1 (configuration not stated) | ? | - | ? | . | . | .
Cc1c(CCC(=O)N2CCCCC2)c(=O)oc2cc3occ(C(C)(C)C)c3cc12 | 12µM | . | 12µM | . | . | .
c1csc(CN2CCC3(CCNCC3)CC2)n1 | - | . | - | . | . | .
COCCNC(=O)N1[C@H]2CC[C@@H]1C(C(=O)OC)=C(c1ccc(OC)c(OC)c1)C2 | - | - | - | ? | - | -[9.22 µM]
O=C(/C=C/c1ccc(Cl)cc1)NC(=S)N1C[C@H]2C[C@H](C1)c1cccc(=O)n1C2 | - | - | - | - | - | -
COC(=O)C1=C(c2ccc(Cl)c(C(F)(F)F)c2)C[C@@H]2CC[C@H]1N2C | - | - | ? | - | - | -
O=C(CCc1ccccc1)N1C[C@H]2C[C@@H](C1)c1cccc(=O)n1C2 | - | - | - | - | - | -
CC(Cc1cnccn1)NCc1c(C(=O)N2CCCCCCC2)nc2ccc(Cl)cn12 (configuration not stated) | - | - | - | - | - | -
SMILES | DT40 TDP1 no CPT | IL-1B inflam inh | DT40 TDP1 CPT | MCF10A rerep | Chronic BCR inh | SW480 rereplic
COCCNC(=O)CN1C(=O)C(C)N=C(c2ccccc2)c2cc(Cl)ccc21 (configuration not stated) | - | - | - | - | - | -
O=C(CCn1c(=O)oc2ccccc21)NCCCN1CCN(c2ccc(F)cc2)CC1 | - | - | - | - | ? | -
CC1COC2=C1C(=O)C(=O)c1c2ccc2c1CCCC2(C)C (configuration not stated) | 13µM | . | ? | . | . | .
O=C(CCCCCCCCCCC(=O)NCc1cccnc1)NCc1cccnc1 | ? | - | ? | - | - | -
COc1ccc(CCNC(=O)CCc2c(C)nc3c(-c4ccc(F)cc4)c(C)nn3c2C)cc1OC | 12µM | . | 8.2µM | . | . | .
c1cncc(CNC2CCCCC2)c1 | - | - | - | - | - | -
CCOP(=O)(OCC)C(NC(=O)c1cccc(C)c1)C(Cl)(Cl)Cl (configuration not stated) | - | - | - | - | ? | -
CCN(CC)C(=O)Cn1cc(/C=C2\C(=O)NC(=O)N(c3ccccc3F)C2=O)c2ccccc21 | ? | -94.4 | ? | ? | ? | -
COC(=O)OCC12CCC(O1)C1(C)C(=O)OCC21 (configuration not stated) | 29µM | - | ? | - | - | -
CN1C[C@H](C(=O)NC2(C)OC3(O)[C@@H]4CCCN4C(=O)[C@H](Cc4ccccc4)N3C2=O)CC2c3cccc4[nH]cc(c34)C[C@H]21 (some centres not stated) | 16µM | - | 16µM | - | . | ?
O=[N+]([O-])c1ccc(N2CCCC2)c(F)c1Br | 23.1µM | - | 13µM | - | - | -
COc1cc(C2c3cc4c(cc3C(O)[C@H]3COC(=O)C23)OCO4)cc(OC)c1OC (some centres not stated) | 0.037µM | . | 0.023µM | . | . | .
CN1Cc2cnnn2-c2ccccc2C1c1ccccc1 (configuration not stated) | ? | - | - | - | . | -[9.22 µM]
CCOc1ccc2nc(N3CCC(C(=O)Nc4ccc(Br)cc4F)CC3)sc2c1 | 13µM | . | 11.6µM | . | . | .
COc1cc(/C=C2\C[C@H]3[C@@H]4CC=C5C[C@@H](N6CCCC6)CC[C@]5(C)[C@H]4CC[C@]3(C)[C@H]2O)cc(OC)c1OC | 5.2µM | - | 15µM | ? | . | -
Cc1nnc2n1-c1sc(CCC(=O)N3CCOCC3)cc1C(c1ccccc1Cl)=NC2 | - | . | - | . | . | .
C=CCN1C(=O)NC(=O)/C(=C/c2ccc(OC)c(COc3ccc(NC(C)=O)cc3)c2)C1=O | 3.7µM | - | 2.6µM | ? | ? | 16µM
O=C(N=Nc1c(O)[nH]c(=O)[nH]c1=O)C1COc2cc3ccccc3cc2O1 (configuration not stated) | ? | - | 18.4µM | - | - | -
C[C@H]1COC2=C1C(=O)C(=O)c1c2ccc2c1CCCC2(C)C | 5.2µM | - | 5.2µM | 18µM | - | ?
COC(=O)C1=C(c2ccc(Cl)c(C(F)(F)F)c2)C[C@@H]2CC[C@H]1N2C(=O)NC1CCCCC1 | 21µM | -52 | 13µM | ? | ? | ?
